Shown is part of a subset that was picked to be rich in hits.
Dicer processing: human Dicer pre-microRNA cleavage inhibition. Q9UPY3. cat-ELCCA pre-miR-21 Dicer processing, chemiluminescence; active compounds read high. z-score at 25 µM. 6% of 47,000 active; in the data active = z-score above about 3, passing the limit was not always enough;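 note: higher signal means more uncleaved substrate so more Dicer inhibition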
Hits are given with their value; i = inactive.

SMILES | Dicer processing
O=C(/C=C/Sc1c(Cl)cccc1Cl)c1ccc(Br)cc1 | i
O=C(/C=C(\O)c1ccccc1)C(=O)Nc1ccccn1 | i
Oc1ccccc1C=NCC1CCC(CN=Cc2ccccc2O)CC1 (centres undefined) | i
Cn1c(SCc2nc(-c3ccccc3)no2)nnc1-c1cccs1 | 3.1
O=C(Nc1cc(Cl)cc(Cl)c1)OC1CN(C(c2ccccc2)c2ccccc2)C1 | i
Cc1ccc(S(=O)(=O)Nc2cc(C)c(Br)cc2NS(=O)(=O)c2ccc(C)cc2)cc1 | i
CN(C)/C=C1\N=C(c2cccnc2Oc2ccc(Cl)cc2)OC1=O | 19
Cc1ccc(C)n1-c1ccc(C2(O)CCSc3ccccc32)cc1 (centres undefined) | i
O=C1CCCC(O)=C1N=Nc1cc(C(F)(F)F)ccc1OCC(F)(F)F | i
CN(C)CCOC(=O)c1ccc(C(=O)c2ccccc2)cc1 | i
Cc1ccc(O)c(C2=NN3C(C2)c2ccccc2OC3C(C)C)c1 (centres undefined) | i
CCn1c(SC)nc2c(c1=O)C1(CCCC1)Cc1ccccc1-2 | i
COc1cccc2c1OC(c1ccccc1)N1N=C(c3ccccc3O)CC21 (centres undefined) | i
CCOC(=O)c1sc(Nc2nc(C)c(CC)c(OC)n2)nc1C | i
O=C(N=S1CCN(c2sccc2[N+](=O)[O-])CC1)Nc1ccc(Cl)cc1Cl | i
COC(=O)CC1=NN(c2nc3ccccc3[nH]2)C(=O)C1 | 5.3
CCCN(CCC)S(=O)(=O)c1cccc(-c2cn3cccc(C)c3n2)c1 | i
COc1ccc(C2CC(=O)C3=C(C2)NC(C)=C(C(=O)OC2CCCC2)C3c2ccncc2)cc1 (centres undefined) | i
O=S(=O)(/C=C/c1ccccc1)c1ccc(F)c(Cl)c1 | i
Oc1ccc(F)cc1-c1ccnc2cc(-c3ccccc3)nn12 | i
O=C1c2ccccc2C(=O)c2c(NCCc3ccc(O)cc3)ccc(NCCc3ccc(O)cc3)c21 | i
O=C(O)c1ccc(-c2ccc(Br)cc2)cc1 | i
Cc1c(S(=O)(=O)Nc2ccc3[nH]ccc3c2)sc2ccc(Cl)cc12 | 3.48
Cc1cc(NNC(=O)Nc2cccc(Cl)c2)nc2c1c(C)nn2C | i
O=C1OC(C(=O)Nc2cccc(Cl)c2)Cc2ccccc21 (centres undefined) | i
SMILES | Dicer processing
CCOC(=O)c1c[nH]n2c(=O)cc(-c3ccccc3)nc12 | i
COc1cc(OC)c(C2Nc3cccc4cccc(c34)N2)c(OC)c1 | i
CC(=O)n1nc(-c2cccnc2)nc1N | 5.53
CC(=O)c1cc2cc(Cl)cc(Cl)c2oc1=O | i
CCOc1ccc(S(=O)(=O)N2CCCN(S(=O)(=O)c3ccc(OCC)cc3)CC2)cc1 | i
NC(=O)c1c(NC(=O)c2ccc(S(=O)(=O)N3CCCC3)cc2)sc2c1CCCC2 | 3.4
CCOC(=O)c1cnn2c(C)cc(-c3ccc(F)cc3)nc12 | i
NC1=NC(c2ccccc2)n2c(nc3ccccc32)N1 (centres undefined) | i
CCOC(=O)COc1cccc(C(C)=O)c1 | i
COc1cccc(-c2nc(-c3ccccc3)no2)c1 | i
Cc1cccc(Cl)c1NC(=O)CC#N | 3.9
O=C1ON=C(c2ccccc2)/C1=C/c1ccc(Cl)cc1 | i
Cc1ccc2nc(SCC(N)=O)nc(C)c2c1 | i
CN(C)/C=N/c1nc(Sc2ncccc2[N+](=O)[O-])n[nH]1 | i
Cc1cccc(/N=c2\scc(-c3cccs3)n2Cc2ccccc2)n1 | i
Nc1cc(C(F)(F)F)ccc1N1CCCCC1 | i
Nc1sc(-c2ccccc2)cc1C(=O)N/N=C/c1ccncc1 | i
Cc1c(CC(=O)NNS(=O)(=O)c2ccccc2C(F)(F)F)sc2ccc(Cl)cc12 | i
CCCCn1c(C)cc(=S)cc1C | 4.5
C#CCOC(=O)CCCN1C(=O)c2cccc3cccc(c23)C1=O | i
Cc1nnc(SCc2ccccc2Cl)[nH]c1=O | 3
C=CCn1c(SCC(N)=O)nc2c(c1=O)C1(CCCCC1)Cc1ccccc1-2 | i
O=C(O)c1nc(-c2ccccc2)n(-c2ccccc2)n1 | 5.4
CN(C1=NS(=O)(=O)c2ccccc21)c1ccc(O)cc1 | i
Cc1ccc(-c2cc(C(F)(F)F)n3ncc(C(=O)Nc4ccc5c(c4)OCO5)c3n2)cc1 | i
SMILES | Dicer processing
Cc1ccc(Nc2cc(C)nc3ccc(C)cc23)cc1 | i
c1ccc(-c2nnc3c4cnn(-c5ccccc5)c4ncn23)cc1 | 3.1
CC(C)(CO)NC(=O)C1CCCNC1=O (centres undefined) | i
OCCSc1nnnn1-c1ccccc1 | i
CC1=C(C(=O)Nc2ccc(C)cn2)C(c2cccc(Br)c2)C2=C(CC(C)(C)CC2=O)N1 (centres undefined) | i
Cc1cnc(/N=C/NO)c(Br)c1 | i
COc1cccc(N2CCCn3c2nc2c3c(=O)n(CC(=O)O)c(=O)n2C)c1 | i
CC1=CS(=O)(=O)c2ccc(Cl)cc21 | 4.3
O=C(O)CSc1nc2c(c(C(F)(F)F)n1)CCc1ccccc1-2 | i
S=C(N/N=C/C=C/c1ccccc1)NC1CC2CC1C1C=CCC21 (centres undefined) | i
O=S(=O)(Nc1ncccc1OCc1ccc(Cl)c(Cl)c1)c1ccc(Cl)cc1 | i
Cc1ccc(C(=O)CC2(O)C(=O)N(C)c3ccccc32)c(C)c1 (centres undefined) | i
O=C(/C=C/Sc1ccccn1)c1ccc(Br)cc1 | 3.03
CCOc1ccc2[nH]c(C)c(CN3CCCC3)c(=O)c2c1 | i
COC(=O)c1sc2cc(-c3ccc(F)cc3)sc2c1C | 3.77
O=C(O)c1ccc(N2C(=O)CCC2=O)cc1 | 4.83
COC(=O)c1sc(N2C(=O)C(=O)/C(=C(/O)c3ccc(Cl)cc3)C2c2ccc(C)cc2)nc1C (centres undefined) | i
Cn1c(=O)c2[nH]c(NCc3ccco3)nc2n(C)c1=O | i
CSc1nc2n(n1)C(=O)CC(C)(C)N2 | i
Cc1ccc(OCCN2C(=O)C(=O)c3cc(C)ccc32)cc1 | 3.1
COc1cc(-n2c(SCC(=O)c3ccc(Cl)cc3)nc3ccccc3c2=O)c(OC)cc1Cl | 3.8
O=S(=O)(c1ccc(NC(=S)NC2CCCCC2)cc1)N1CCCCC1 | i
COc1ccc(-c2cc3nccc(-c4ccc5c(c4)N(C)C(=O)CO5)n3n2)cc1 | i
CN=C1SC(CC(=O)O)C(=O)N1C (centres undefined) | 20
CN1CCc2c(sc3c2C(=O)NC(c2ccc(OCc4ccccc4)cc2)N3)C1 (centres undefined) | i
SMILES | Dicer processing
COc1cccc2c1OC(c1cccc(F)c1)N1N=C(c3ccccc3O)CC21 (centres undefined) | 7
O=[N+]([O-])c1ccc(OC2CCC3CCC2C3)cc1 (centres undefined) | i
Cc1nn(CCC#N)c(C)c1Oc1ccc(Cl)cc1 | i
CCOC(=O)C(=CNc1cccc(F)c1C#N)C(=O)OCC | i
CCOC(=O)c1c(N)n(C2CCCC2)c2nc3ccccc3nc12 | i
Cc1ccc(-c2nnc(NCc3ccccc3)c3ccccc23)cc1S(N)(=O)=O | i
O=[N+]([O-])c1ccc(Oc2cncc(Cl)c2)c(-c2nnc(-c3ccc(Cl)cc3)o2)c1 | i
Cc1ccc(S(=O)(=O)NC(=O)Oc2ccc(Oc3ccc(C(F)(F)F)cn3)cc2)cc1 | i
Cc1cccnc1NC(=S)Nc1ccccc1Cl | i
Fc1cccc(Cl)c1Cn1nnc(-c2cc(C(F)(F)F)cc(C(F)(F)F)c2)n1 | i
O=C1/C(=C/c2cccs2)COC/C1=C\c1cccs1 | 4.2
CCOC(=O)c1cc(C)n(-c2cc(C(F)(F)F)cc(C(F)(F)F)c2)n1 | i
C=CCN1/C(=C/c2cc[n+](C)cc2)Sc2ccccc21 | i
COc1cc(C(=O)O)c(N)c(OC)c1OC | i

Source: PubChem BioAssay
